Data as given in PMC7862700, “An all-to-all approach to the identification of sequence-specific readers for epigenetic DNA modifications on cytosine”.

Key:
Assay in all cases: DAPPL (digital affinity profiling via proximity ligation, sequencing); 10 mM Tris-HCl pH 7.5, 50 mM NaCl, 1 mM DTT, 4% glycerol, room temperature, 30 min; GST-TFs on glutathione beads, 16-mer random dsDNA library, 0.1% formaldehyde crosslink after washing; high values mean tight binding
[1] = target: T1, FEV (Homo sapiens, UniProt Q99581 1-238); details: protein: recombinant; tags: N-terminal GST; dsDNA, one strand shown
T1 sequence: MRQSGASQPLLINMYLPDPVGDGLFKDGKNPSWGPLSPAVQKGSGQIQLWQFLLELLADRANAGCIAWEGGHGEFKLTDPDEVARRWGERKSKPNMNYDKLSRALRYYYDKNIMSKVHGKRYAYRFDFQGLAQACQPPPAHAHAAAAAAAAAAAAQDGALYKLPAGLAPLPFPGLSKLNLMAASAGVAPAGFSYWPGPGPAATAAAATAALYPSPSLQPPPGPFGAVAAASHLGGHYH
Procedure, shortened: (§1)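 Binding signal is each hexamer's read frequency for a factor divided by its frequency in the tag-only sample. The factors were GST-fused human transcription factors from yeast, captured on glutathione beads, DNA-barcoded and pooled with that sample. Pools were incubated with 200 nmole of a random double-stranded 16-mer DNA library in Tris/NaCl/DTT/glycerol buffer at room temperature for 30 min, then washed, crosslinked with 0.1% formaldehyde, proximity-ligated with BsaI/T4 ligase (1 h, 37 °C), PCR-amplified and sequenced on an Illumina NextSeq500.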

[2] = target: ETV5 (Homo sapiens, UniProt P41161 1-510); details: protein: recombinant; tags: N-terminal GST; dsDNA, one strand shown
Procedure, shortened: as §1

[3] = target: HSF1 (Homo sapiens, UniProt Q00613 1-529); details: protein: recombinant; tags: N-terminal GST; chain copies: 3; dsDNA, one strand shown
Procedure, shortened: as §1

[4] = target: ELF4 (Homo sapiens, UniProt Q99607 1-663); details: protein: recombinant; tags: N-terminal GST; dsDNA, one strand shown
Procedure, shortened: as §1

[5] = target: T2, ELK4 (Homo sapiens, UniProt P28324-2 1-405); details: protein: recombinant; tags: N-terminal GST; dsDNA, one strand shown
T2 sequence: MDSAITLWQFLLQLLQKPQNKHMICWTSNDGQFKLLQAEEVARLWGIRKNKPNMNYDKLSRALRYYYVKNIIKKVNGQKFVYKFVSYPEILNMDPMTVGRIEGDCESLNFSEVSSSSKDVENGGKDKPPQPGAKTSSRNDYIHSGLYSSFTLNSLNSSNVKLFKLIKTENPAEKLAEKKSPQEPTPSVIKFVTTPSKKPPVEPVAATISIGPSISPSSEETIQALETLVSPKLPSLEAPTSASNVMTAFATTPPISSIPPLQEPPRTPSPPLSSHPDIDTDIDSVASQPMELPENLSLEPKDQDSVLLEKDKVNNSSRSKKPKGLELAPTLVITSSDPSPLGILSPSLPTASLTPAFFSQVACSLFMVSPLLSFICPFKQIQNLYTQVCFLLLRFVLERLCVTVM
Procedure, shortened: as §1

[6] = target: T3, ETV2 (Homo sapiens, UniProt O00321 1-342); details: protein: recombinant; tags: N-terminal GST; dsDNA, one strand shown
T3 sequence: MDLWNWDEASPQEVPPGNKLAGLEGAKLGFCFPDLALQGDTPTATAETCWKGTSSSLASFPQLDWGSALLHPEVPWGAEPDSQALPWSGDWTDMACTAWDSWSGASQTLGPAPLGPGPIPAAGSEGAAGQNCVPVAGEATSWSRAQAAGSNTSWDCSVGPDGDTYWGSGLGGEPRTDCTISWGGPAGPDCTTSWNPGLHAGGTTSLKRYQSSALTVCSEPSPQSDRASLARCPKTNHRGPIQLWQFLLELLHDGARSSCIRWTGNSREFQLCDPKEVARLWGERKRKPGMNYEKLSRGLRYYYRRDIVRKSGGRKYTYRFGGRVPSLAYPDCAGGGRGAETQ
Procedure, shortened: as §1

[7] = target: T4, ELF3 (Homo sapiens, UniProt P78545 1-371); details: protein: recombinant; tags: N-terminal GST; dsDNA, one strand shown
T4 sequence: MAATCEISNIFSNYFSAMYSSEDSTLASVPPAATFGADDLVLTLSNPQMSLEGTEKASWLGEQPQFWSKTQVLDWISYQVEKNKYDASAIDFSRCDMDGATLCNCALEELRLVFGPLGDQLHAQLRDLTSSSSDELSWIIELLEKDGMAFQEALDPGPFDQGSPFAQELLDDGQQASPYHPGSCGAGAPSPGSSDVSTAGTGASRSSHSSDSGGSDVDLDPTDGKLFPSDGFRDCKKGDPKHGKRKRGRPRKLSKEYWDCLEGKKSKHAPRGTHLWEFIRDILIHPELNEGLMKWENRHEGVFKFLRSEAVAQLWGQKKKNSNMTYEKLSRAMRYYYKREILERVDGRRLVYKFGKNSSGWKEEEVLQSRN
Procedure, shortened: as §1

[8] = target: ETV1 (Homo sapiens, UniProt P50549 1-477); details: protein: recombinant; tags: N-terminal GST; dsDNA, one strand shown
Procedure, shortened: as §1

[9] = target: T5, ERF (Homo sapiens, UniProt P50548 1-548); details: protein: recombinant; tags: N-terminal GST; dsDNA, one strand shown
T5 sequence: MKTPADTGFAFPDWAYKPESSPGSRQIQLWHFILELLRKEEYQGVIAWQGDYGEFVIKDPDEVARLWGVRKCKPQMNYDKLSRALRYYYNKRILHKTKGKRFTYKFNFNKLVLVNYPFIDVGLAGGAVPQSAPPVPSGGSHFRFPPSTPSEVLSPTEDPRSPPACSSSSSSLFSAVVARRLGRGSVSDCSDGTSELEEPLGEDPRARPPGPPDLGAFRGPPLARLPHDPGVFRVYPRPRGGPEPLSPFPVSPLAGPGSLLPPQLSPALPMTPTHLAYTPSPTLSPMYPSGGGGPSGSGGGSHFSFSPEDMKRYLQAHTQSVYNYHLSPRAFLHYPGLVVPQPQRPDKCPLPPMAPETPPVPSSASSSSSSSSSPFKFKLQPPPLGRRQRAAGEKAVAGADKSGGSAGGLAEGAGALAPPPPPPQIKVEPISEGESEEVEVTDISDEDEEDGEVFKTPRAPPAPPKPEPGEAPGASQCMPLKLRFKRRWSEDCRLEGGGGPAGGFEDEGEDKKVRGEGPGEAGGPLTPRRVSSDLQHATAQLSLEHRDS
Procedure, shortened: as §1

[10] = target: T6, ETV3L (Homo sapiens, UniProt Q6ZN32 1-361); details: protein: recombinant; tags: N-terminal GST; dsDNA, one strand shown
T6 sequence: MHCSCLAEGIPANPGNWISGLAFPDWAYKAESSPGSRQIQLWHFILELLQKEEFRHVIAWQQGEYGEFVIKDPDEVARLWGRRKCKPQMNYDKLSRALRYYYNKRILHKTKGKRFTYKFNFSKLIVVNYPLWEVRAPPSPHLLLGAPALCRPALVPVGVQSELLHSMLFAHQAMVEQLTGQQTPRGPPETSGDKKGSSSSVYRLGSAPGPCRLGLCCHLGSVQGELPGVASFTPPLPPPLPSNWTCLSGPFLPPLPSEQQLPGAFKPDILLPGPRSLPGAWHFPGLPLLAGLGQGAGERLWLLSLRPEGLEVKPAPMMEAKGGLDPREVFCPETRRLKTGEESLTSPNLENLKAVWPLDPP
Procedure, shortened: as §1

[11] = target: T7, ETS2 (Homo sapiens, UniProt P15036 1-469); details: protein: recombinant; tags: N-terminal GST; dsDNA, one strand shown
T7 sequence: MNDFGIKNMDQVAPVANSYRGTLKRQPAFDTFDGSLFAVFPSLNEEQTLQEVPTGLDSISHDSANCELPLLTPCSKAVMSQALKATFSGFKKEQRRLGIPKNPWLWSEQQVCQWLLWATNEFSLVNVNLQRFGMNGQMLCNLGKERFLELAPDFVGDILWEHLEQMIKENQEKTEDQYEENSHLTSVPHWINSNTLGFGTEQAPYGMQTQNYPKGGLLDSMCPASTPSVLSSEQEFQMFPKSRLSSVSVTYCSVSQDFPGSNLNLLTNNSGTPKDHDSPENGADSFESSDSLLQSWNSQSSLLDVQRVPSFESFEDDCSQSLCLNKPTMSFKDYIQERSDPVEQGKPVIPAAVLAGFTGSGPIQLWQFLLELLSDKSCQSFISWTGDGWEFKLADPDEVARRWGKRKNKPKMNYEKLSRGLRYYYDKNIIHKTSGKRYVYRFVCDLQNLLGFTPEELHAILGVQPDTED
Procedure, shortened: as §1

[12] = target: T8, SPDEF (Homo sapiens, UniProt O95238 1-335); details: protein: recombinant; tags: N-terminal GST; dsDNA, one strand shown
T8 sequence: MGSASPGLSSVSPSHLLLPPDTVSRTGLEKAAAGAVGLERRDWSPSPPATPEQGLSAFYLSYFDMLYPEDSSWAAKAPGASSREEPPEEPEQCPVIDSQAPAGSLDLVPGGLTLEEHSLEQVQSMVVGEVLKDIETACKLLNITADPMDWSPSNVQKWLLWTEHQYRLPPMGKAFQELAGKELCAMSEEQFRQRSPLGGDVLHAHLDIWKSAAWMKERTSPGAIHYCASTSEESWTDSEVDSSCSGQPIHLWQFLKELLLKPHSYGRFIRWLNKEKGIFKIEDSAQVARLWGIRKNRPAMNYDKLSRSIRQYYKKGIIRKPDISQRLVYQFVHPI
Procedure, shortened: as §1

[13] = target: T9, ETV7 (Homo sapiens, UniProt Q9Y603 1-341); details: protein: recombinant; tags: N-terminal GST; dsDNA, one strand shown
T9 sequence: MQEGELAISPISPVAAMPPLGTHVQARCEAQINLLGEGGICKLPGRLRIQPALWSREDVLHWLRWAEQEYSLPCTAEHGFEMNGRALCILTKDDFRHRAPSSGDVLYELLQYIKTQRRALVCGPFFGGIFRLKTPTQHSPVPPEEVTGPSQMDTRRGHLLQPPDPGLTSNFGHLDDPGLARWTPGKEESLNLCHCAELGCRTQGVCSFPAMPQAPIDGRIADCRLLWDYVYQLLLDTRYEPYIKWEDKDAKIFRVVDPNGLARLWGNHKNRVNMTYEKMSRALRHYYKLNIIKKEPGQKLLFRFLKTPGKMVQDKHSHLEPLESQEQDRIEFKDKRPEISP
Procedure, shortened: as §1

[14] = target: T10, ETV3 (Homo sapiens, UniProt P41162-2 1-143); details: protein: recombinant; tags: N-terminal GST; dsDNA, one strand shown
T10 sequence: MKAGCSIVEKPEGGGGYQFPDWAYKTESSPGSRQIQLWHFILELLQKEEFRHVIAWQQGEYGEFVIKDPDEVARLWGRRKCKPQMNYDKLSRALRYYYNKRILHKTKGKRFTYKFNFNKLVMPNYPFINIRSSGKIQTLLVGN
Procedure, shortened: as §1

[15] = target: ETV6 (Homo sapiens, UniProt P41212 1-452); details: protein: recombinant; tags: N-terminal GST; dsDNA, one strand shown
Procedure, shortened: as §1

Chain of ELF4 (Q99607 whole entry): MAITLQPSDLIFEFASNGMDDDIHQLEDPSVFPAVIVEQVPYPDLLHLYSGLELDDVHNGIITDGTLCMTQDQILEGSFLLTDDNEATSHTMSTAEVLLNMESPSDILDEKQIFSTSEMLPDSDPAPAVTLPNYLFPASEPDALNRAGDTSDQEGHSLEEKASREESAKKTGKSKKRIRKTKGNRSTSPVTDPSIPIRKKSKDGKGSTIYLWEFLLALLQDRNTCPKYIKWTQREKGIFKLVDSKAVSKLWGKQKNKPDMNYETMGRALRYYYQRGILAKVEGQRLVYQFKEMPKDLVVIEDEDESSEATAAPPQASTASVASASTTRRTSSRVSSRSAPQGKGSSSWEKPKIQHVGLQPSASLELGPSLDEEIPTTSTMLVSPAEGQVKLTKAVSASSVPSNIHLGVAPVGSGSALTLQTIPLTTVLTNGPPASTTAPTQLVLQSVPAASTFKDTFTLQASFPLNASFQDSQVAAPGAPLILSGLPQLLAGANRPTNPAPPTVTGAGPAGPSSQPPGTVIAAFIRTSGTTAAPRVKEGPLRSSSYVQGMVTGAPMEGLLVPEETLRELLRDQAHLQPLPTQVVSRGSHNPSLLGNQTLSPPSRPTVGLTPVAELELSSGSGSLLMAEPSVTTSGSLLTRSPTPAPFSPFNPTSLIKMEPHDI
Chain of ETV6 (P41212 whole entry): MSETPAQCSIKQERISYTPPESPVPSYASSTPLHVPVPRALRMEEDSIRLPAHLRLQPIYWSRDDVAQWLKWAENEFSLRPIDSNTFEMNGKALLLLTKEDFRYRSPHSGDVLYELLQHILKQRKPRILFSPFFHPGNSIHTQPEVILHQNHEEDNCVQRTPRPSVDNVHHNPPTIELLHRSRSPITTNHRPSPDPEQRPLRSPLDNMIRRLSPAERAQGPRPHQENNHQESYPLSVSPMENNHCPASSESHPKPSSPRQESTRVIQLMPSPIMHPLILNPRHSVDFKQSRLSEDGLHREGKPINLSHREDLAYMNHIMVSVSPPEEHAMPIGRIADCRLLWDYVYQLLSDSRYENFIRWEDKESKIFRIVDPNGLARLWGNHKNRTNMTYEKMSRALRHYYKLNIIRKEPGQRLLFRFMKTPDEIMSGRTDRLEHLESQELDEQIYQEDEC
Chain of HSF1 (Q00613 whole entry): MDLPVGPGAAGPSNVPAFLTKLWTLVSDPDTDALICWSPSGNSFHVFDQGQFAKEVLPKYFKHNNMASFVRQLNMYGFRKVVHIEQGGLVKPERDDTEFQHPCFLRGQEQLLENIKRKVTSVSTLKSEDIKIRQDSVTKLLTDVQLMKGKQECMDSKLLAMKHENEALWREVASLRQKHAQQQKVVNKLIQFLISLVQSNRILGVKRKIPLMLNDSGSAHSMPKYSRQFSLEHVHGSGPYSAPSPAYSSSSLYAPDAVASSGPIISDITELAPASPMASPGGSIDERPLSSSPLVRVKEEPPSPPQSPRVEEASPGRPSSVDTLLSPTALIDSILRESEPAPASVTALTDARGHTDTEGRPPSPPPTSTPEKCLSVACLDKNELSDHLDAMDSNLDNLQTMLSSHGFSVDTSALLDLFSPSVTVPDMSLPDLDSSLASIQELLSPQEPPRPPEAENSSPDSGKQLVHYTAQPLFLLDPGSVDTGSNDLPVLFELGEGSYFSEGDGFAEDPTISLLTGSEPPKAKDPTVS
Chain of ETV1 (P50549 whole entry): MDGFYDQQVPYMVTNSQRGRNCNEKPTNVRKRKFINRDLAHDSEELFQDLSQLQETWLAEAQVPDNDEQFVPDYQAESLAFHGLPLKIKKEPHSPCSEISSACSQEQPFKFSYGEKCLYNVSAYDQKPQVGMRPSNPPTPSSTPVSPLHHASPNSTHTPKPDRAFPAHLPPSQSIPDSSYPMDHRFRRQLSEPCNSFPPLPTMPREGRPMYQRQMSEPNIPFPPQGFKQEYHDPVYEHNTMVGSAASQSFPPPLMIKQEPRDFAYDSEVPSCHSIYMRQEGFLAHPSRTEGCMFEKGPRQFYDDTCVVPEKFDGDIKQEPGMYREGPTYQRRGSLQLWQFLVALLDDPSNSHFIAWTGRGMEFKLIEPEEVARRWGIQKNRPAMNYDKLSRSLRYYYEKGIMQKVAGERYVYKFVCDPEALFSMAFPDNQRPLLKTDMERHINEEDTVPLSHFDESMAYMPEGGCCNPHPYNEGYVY
Chain of ETV5 (P41161 whole entry): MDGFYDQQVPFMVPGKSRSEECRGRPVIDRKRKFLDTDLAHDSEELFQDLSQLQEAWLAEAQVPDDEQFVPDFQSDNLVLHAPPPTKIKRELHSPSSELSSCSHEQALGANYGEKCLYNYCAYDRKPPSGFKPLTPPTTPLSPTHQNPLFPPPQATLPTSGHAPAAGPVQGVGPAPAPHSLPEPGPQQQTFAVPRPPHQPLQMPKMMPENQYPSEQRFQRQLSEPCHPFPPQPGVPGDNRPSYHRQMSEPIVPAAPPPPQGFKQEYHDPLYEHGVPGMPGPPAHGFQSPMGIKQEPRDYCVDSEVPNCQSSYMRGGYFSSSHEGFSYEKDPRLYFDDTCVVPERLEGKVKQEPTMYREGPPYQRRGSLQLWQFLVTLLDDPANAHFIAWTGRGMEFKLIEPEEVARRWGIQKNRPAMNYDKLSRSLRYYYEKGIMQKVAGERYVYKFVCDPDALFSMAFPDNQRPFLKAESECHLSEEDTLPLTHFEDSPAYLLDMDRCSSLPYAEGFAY

CGATCG
binding signal [1]: 1.03 fold enrichment (6-mer frequency, TF over GST control)
binding signal [2]: 1.03 fold enrichment (6-mer frequency, TF over GST control)
binding signal [3]: 1.09 fold enrichment (6-mer frequency, TF over GST control)
binding signal [4]: 1.04 fold enrichment (6-mer frequency, TF over GST control)
binding signal [5]: 1.13 fold enrichment (6-mer frequency, TF over GST control)
binding signal [6]: 1.12 fold enrichment (6-mer frequency, TF over GST control)
binding signal [7]: 1.08 fold enrichment (6-mer frequency, TF over GST control)
binding signal [8]: 1.03 fold enrichment (6-mer frequency, TF over GST control)
binding signal [9]: 1.04 fold enrichment (6-mer frequency, TF over GST control)
binding signal [10]: 1.03 fold enrichment (6-mer frequency, TF over GST control)
binding signal [11]: 1.04 fold enrichment (6-mer frequency, TF over GST control)
binding signal [12]: 1.1 fold enrichment (6-mer frequency, TF over GST control)
binding signal [13]: 1 fold enrichment (6-mer frequency, TF over GST control)
binding signal [14]: 1.09 fold enrichment (6-mer frequency, TF over GST control)
binding signal [15]: 1.03 fold enrichment (6-mer frequency, TF over GST control)
